This is part of a sample that, as a whole, favours compounds with a hit. Of some 83,000 tested, about 20% had one in any assay.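 Step 1: grow cells in 96-well plates. Step 2: add test compound at a single concentration. Step 3: incubate 48 h. Step 4: record percent growth.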 Unmarked numbers belong to inactive results. Active and inactive are the calls of the source. How the source made its calls: active means growth percent below 10; inactive means the rest.
The compounds below were run on MCF7 breast (assay: NCI-60 one-dose screen, 48 h (100 = growth as untreated, 0 = no growth, -100 = all killed)). Details: 10 µM unless noted.

Compound	growth
CC1=C(C(=O)Nc2ccccc2)C(c2cccc3ccccc23)n2c(nc3ccccc32)N1 (stereo not drawn)	38.5%
COc1ccc2nc(NC(=O)c3ccc(N(C)C)cc3)sc2c1	44.7%
C[C@H]1[C@@H](CC(=O)N[C@@H](Cc2coc3ccccc23)B(O)O)O[C@@H]2OC3(C)CC[C@H]4[C@H](C)CC[C@@H]1[C@@]24O3	24.4%
Fc1ccc(N2CC(Cn3c(C(F)(F)F)cc4c(Cl)ncnc43)C2)c(F)c1	57.7%
Cn1cc(-c2cc(N)n3nc(-c4c[nH]c5ccc(F)cc45)cc3n2)c2cc(Br)cnc21	47.1%
O=C1Nc2ccc(F)cc2/C1=C/C(=O)c1cc2ccccc2oc1=O	69.4%
O=C(CSc1nc2ccccc2c(=O)[nH]1)NNC(=O)c1ccccc1Cl	93.4%
CCCCNc1ccc2c3c(cccc13)C(=O)N(NCC(O)COc1ccc3c(C)cc(=O)oc3c1)C2=O (stereo not drawn)	64.6%
COc1cc(CNC(=O)C[C@H](C)CCC=C(C)C)ccc1OCc1cn(-c2ccccc2Cl)nn1	40.6%
Cc1cccc(-c2ccccc2Oc2ccc3nnc(Cl)n3n2)c1	95%
CCOc1ccccc1[C@H]1C(C(=O)c2ccc(Cl)cc2)C2(N[C@@H]1c1ccccc1)C(=O)Nc1ccccc12 (stereo partly drawn)	-9.52% (active)
CCc1ccccc1-c1nc(CN[C@@H]2C[C@@H]3C[C@H]([C@H]2C)C3(C)C)c(C)o1	-84.4% (active)
COc1cc(C=O)ccc1OC(=O)c1cc(-c2ccc(C)cc2)n(-c2ccc(S(C)(=O)=O)cc2)n1	88.4%
